Measured values reported in PubChem BioAssay AID588466 (NMMLSC, 2011).
Values joined by “and” are separate entries in the source; they are usually repeats but may differ in a detail not shown here. Identical values can stand only once. Screen size: about 2,100 compounds; about 30 (1%) were called active. Not all results are given here. Unmarked numbers belong to inactive results.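 How the source made its calls: active means compounds whose mean binding response over two repeats is below 75% of the DMSO control; inactive means the rest.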

Target: Desmoglein-3 (Homo sapiens) (UniProt P32926)
Test: inhibitors of anti-DSG3 scFv binding to DSG3, confirmation, biochemical, cherry pick 1, bead-based, flow cytometry (AID 588466);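 further: 100% = 2% DMSO vehicle and 0% = excess soluble DSG3 blocking control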
Conditions: Protein G beads with DSG3, scFv-GFP binding, at 10 µM, hits give low values

Chain of Desmoglein-3 (Homo sapiens) (P32926 whole entry, looked up): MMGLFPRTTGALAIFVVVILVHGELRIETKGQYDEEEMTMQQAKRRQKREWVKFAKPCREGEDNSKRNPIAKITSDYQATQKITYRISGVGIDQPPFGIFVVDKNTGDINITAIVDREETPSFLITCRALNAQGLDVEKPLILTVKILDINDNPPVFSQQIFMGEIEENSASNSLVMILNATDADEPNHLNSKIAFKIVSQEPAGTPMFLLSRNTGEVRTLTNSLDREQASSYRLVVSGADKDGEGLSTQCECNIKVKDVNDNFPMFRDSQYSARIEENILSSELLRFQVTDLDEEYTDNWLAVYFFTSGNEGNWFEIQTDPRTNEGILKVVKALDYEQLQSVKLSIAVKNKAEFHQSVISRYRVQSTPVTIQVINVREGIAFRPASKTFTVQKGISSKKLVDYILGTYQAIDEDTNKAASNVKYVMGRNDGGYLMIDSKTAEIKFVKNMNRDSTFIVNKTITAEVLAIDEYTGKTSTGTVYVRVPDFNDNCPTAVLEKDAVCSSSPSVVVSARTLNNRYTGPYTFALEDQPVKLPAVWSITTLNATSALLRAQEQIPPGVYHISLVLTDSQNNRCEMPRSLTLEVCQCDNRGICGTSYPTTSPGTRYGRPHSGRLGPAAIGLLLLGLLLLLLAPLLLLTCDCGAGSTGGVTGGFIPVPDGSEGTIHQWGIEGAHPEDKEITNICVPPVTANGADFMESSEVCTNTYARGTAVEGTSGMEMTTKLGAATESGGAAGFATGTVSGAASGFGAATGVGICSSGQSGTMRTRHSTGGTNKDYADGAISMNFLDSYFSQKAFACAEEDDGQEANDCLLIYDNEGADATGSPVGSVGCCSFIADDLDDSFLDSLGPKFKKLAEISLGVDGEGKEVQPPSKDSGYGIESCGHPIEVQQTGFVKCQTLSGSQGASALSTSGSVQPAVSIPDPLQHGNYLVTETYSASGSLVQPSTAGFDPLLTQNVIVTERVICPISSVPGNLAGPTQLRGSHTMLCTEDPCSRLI

Row | Structure (SMILES) | binding response (% of DMSO)
1 | CC(=O)Nc1ccc(C(=O)OCC(=O)c2ccc(S(=O)(=O)N3CCCCC3)cc2)cc1 | 110%
2 | CC(=O)c1c(C)[nH]c(C(=O)NCc2ccc(Cl)cc2)c1C | 105%
3 | O=C(Nc1cccc(NC(=O)c2ccc(Cl)cc2)n1)c1ccc(Cl)cc1 | 100%
4 | O=C(CNC(=O)c1ccc(Br)cc1)N=Nc1c(O)[nH]c2ccc([N+](=O)[O-])cc12 | 100%
5 | CCOc1ccc(/C(O)=C2/C(=O)C(=O)N(c3cc(C)on3)C2c2ccc(C(=O)OC)cc2)cc1 (configuration not stated) | 98.1%
6 | CCCCSc1nnc(-c2ccc(NC(=O)CCc3ccccc3)cc2)n1C | 104%
7 | O=C(O)c1ccc(-c2ccc(/C=C3\NC(=O)N(Cc4ccc(Cl)cc4)C3=O)o2)cc1Cl | 103%
8 | C=CCn1c(O)c(C2=c3ccccc3=NC2=O)s/c1=N/c1nccs1 | 71.7%
9 | CCOc1ccc(-n2nc3ccc(NC(=O)c4ccc5c(c4)OCCO5)cc3n2)cc1 | 85.4%
10 | CCOc1ccc2nc(NC(=O)c3ccc(S(=O)(=O)N4CCOCC4)cc3)sc2c1 | 77.7%
11 | O=C(O)C1(Nc2ccc(Br)cc2)CCCC1 | 98.6%
12 | CCN(CC)c1ccc(/C=N/N2C(=O)c3ccccc3C2=O)cc1 | 102%
13 | CC(=O)C1=C(O)CC(c2ccccc2)CC1=NCCc1c(C)[nH]c2ccc(C)cc12 (configuration not stated) | 96.5%
14 | COc1cccc(C(=O)Nc2cc(-c3cn4cccnc4n3)ccc2C)c1 | 102%
15 | COc1ccc(-c2csc(NC(=O)c3cc(C)on3)c2C#N)cc1OC | 97.8%
16 | O=C(NCCCN1CCOCC1)c1cc(-c2cccc(Br)c2)nc2ccccc12 | 102%
17 | COc1ccc(CCNC(=O)COc2cccc(-n3cnnn3)c2)cc1 | 108%
18 | CC(=O)c1cccc(N(C(=O)CNC(=O)c2cccs2)C(C(=O)NCC2CCCO2)c2ccccc2)c1 (configuration not stated) | 102%
19 | CN(CCC1CCOCC1)C(=O)C1CCC(=O)N(CCc2ccccc2)C1 (configuration not stated) | 101%
20 | CCCOC(=O)CSc1nc(N)c(C#N)c(CC)c1C#N | 108%
21 | CC(=O)c1ccc(NC(=O)Cn2cnc(S(=O)(=O)N3CCc4ccccc43)c2)cc1 | 94.8%
22 | O=C(CCCCCCN1C(=O)c2ccccc2C1=O)NC1CCCCC1 | 105%

Row | Structure (SMILES) | binding response (% of DMSO)
23 | Cc1ccc(NC(=O)Cc2ccc([N+](=O)[O-])cc2)c(Br)c1 | 95.5%
24 | CCN1CCN(c2ccc(S(=O)(=O)N3CCOCC3)cc2NC(=O)CCSC)CC1 | 105%
25 | CN(C)S(=O)(=O)c1cccc(NC(=O)COC(=O)c2cc3ccccc3oc2=O)c1 | 90.6%
26 | CC(=O)Nc1nnc(CCS(=O)(=O)c2ccc(C)c(C)c2)s1 | 104%
27 | COc1ccc(CC(=O)Nc2cccc(C(=O)NN3C(=O)c4ccccc4C3=O)c2C)cc1 | 102%
28 | O=[N+]([O-])c1ccc(OCc2cnc(Cl)s2)c([N+](=O)[O-])c1 | 107%
29 | CCc1cc2cc3c(cc2nc1SCC(=O)Nc1cc(C)on1)OCO3 | 103%
30 | COc1ccc(Cl)c(NC(=O)NCCN2CCN(c3ccccc3)CC2)c1 | 67.9% (active)
31 | COc1ccc(CNC(=O)c2ccc(Cl)c(NC3=NC4CS(=O)(=O)CC4S3)c2)cc1 (configuration not stated) | 104%
32 | COc1cccc(C(=O)NCc2ccc3c(c2)cc(C)n3C)c1 | 109%
33 | CC1CC(C)CN(c2ncc3c(n2)CC(c2ccccc2)CC3=O)C1 (configuration not stated) | 99%
34 | CC(C)c1ccccc1NS(=O)(=O)N(C)C | 99.3%
35 | NS(=O)(=O)c1ccc(NC(=O)c2ccc(F)cc2F)c(NC(=O)c2ccc(F)cc2F)c1 | 104%
36 | COc1ccc(CN(CCN(C)C)Cc2ccccc2)c(OC)c1 | 101%
37 | CCc1nnc(NC(=O)CCN(c2ccc(C)cc2)S(=O)(=O)c2ccccc2)s1 | 103%
38 | O=C(Nc1ccc(N2CCN(C(=O)c3ccccc3)CC2)cc1)c1cc2ccccc2o1 | 93.8%
39 | Cc1ccccc1NC(=O)Nc1nc2ccc(S(C)(=O)=O)cc2s1 | 89.9%
40 | COc1ccc(NC(=O)c2ccc(NC(=O)CN3CCN(c4ccccc4)CC3)cc2)cc1 | 90.4%
41 | Cc1ccc(N2CCN(S(=O)(=O)c3nnc(NC(=O)c4ccccc4)s3)CC2)cc1 | 98.7%
42 | COCC(C)n1c(C)cc(C(=O)COC(=O)c2nn(C)c(=O)c3ccccc23)c1C (configuration not stated) | 98.2%
43 | CCOC(=O)c1nn(-c2ccccc2)c(=O)c2c(NC(C)=O)scc12 | 111%
44 | O=C(Nc1cc(Cl)ccc1-n1cncn1)c1cn2ccccc2n1 | 111%

Row | Structure (SMILES) | binding response (% of DMSO)
45 | O=C(CSc1nc(=O)[nH]c2c1CCCC2)Nc1ccc(F)cc1F | 106%
46 | CCOC(=O)c1cccc(NC(=O)c2ccc3c(c2)C(=O)N(CC2CCCO2)C3=O)c1 (configuration not stated) | 103%
47 | Cc1ccc(Cn2cnc3c(nnn3Cc3ccc(Cl)cc3)c2=O)cc1 | 90% and 97.5%
48 | CCOC(=O)N1CCC(n2c(SCC(=O)c3ccccc3)nc3ccsc3c2=O)CC1 | 93.2%
49 | CCOc1ccc(C(=O)Nc2cccc3cccnc23)cc1 | 93%
50 | O=C(c1cnn(-c2nc3ccccc3s2)c1)c1ccccc1O | 102%
51 | COc1ccc(CNC(=O)c2cnc(C)cn2)cc1 | 101%
52 | NC(=O)CC(NC(=O)Cc1cccc2ccccc12)c1ccc(NCCOc2ccccc2)c([N+](=O)[O-])c1 (configuration not stated) | 104%
53 | CC1=CCC2C(=O)N(c3ccc(C)c(Br)c3)C(=O)C2C1 (configuration not stated) | 109%
54 | COc1ccc(-n2ccc(=O)c(C(=O)Nc3ccc(S(=O)(=O)Nc4nccs4)cc3)n2)cc1 | 99.6%
55 | COc1ccc(C2=Nn3c(nnc3-c3ccccc3Cl)SC2)cc1OC1CCOC1 (configuration not stated) | 91.3%
56 | COc1ccc(CCn2nnnc2C(C(C)C)N2CCN(c3ncccn3)CC2)cc1OC (configuration not stated) | 96.4%
57 | CCCCN(CCCC)C(=O)c1cc(Cl)ccc1[N+](=O)[O-] | 98.8%
58 | COc1ccc(NC(=O)NN2CCN(C)CC2)c(OC)c1 | 99.8%
59 | CNC(=O)CN1C(=O)NC(c2ccccc2)(c2ccccc2)C1=O | 100%
60 | NNc1nc2c(-c3ccc(Cl)cc3)nnn2c2ccccc12 | 91.9%
61 | O=c1c2nnn(Cc3ccc(Cl)cc3)c2ncn1Cc1ccc(F)cc1 | 93.7%
62 | Cc1cc(C)n2c(SCC(=O)N3CCN(S(=O)(=O)c4ccc(Cl)cc4)CC3)nnc2n1 | 92.2%
63 | Cc1ccc(/C=N/N2CCN(c3ccc(Cl)cc3)CC2)o1 | 101%
64 | CCOC(=O)Cc1csc(NC(=O)COc2ccccc2)n1 | 99.8%
65 | Cc1ccc([C@H]2C[C@H](n3cc(C4CC4)nn3)[C@@H](O)CN2Cc2cccs2)cc1 | 119%
66 | COc1ccc(CNC(=O)C(C)n2nc(C)c3c(C)n(-c4ccccc4)nc3c2=O)c(OC)c1 (configuration not stated) | 95.7%

Row | Structure (SMILES) | binding response (% of DMSO)
67 | CN(Cc1cc2ccccc2[nH]c1=O)S(C)(=O)=O | 100%
68 | Cc1ccc(NC(=O)COc2ccc3c(c2)OCO3)c(C)c1 | 103%
69 | COC(=O)[C@]1(C)N[C@H](CN(C)C(=O)Nc2ccc(OC)cc2)[C@@H]2C(=O)N(C)C(=O)[C@@H]21 | 95.3%
70 | Cc1ccc(NC(=O)Nc2ccc3c(c2)OCO3)nc1 | 101%
71 | CCOc1cccc(C(=O)Nc2ccc(N3CCN(S(C)(=O)=O)CC3)cc2)c1 | 90.8%
72 | O=C(CN1CCN(S(=O)(=O)c2ccccc2)CC1)Nc1cccc(C(F)(F)F)c1 | 110%
73 | Clc1ccc(-n2ncc3c(NCc4cccnc4)ncnc32)cc1Cl | 91.8%
74 | CC(=O)c1ccc(OCC(O)CN2CC(C)OC(C)C2)cc1 (configuration not stated) | 104%
75 | COc1ccc(C)cc1NS(=O)(=O)c1ccc2c(c1)CCN2C(C)=O | 99.4%
76 | FC(F)(F)c1cc(-c2ccco2)nc(NCCc2ccccc2)n1 | 106%
77 | COc1ccc(Oc2nnc(-c3ccccc3)cc2C#N)cc1 | 94.9%
78 | CC(C)Oc1ccc(C(=O)Nc2c3c(nn2-c2ccccc2)CS(=O)(=O)C3)cc1 | 96.5%
79 | COC(=O)c1ccc(NC(=O)COc2ccc3c(c2)OCO3)cc1 | 102%
80 | CCCN(CCC)CCNC(=O)Cn1cnc2sc(C)c(S(=O)(=O)N3CCOCC3)c2c1=O | 99.3%
81 | Cc1nc(SCc2nc3c([N+](=O)[O-])cccc3[nH]2)c2oc3ccccc3c2n1 | 108%
82 | CC(=O)c1ccc(NC(=O)Cn2cnc(S(=O)(=O)N3CCC(C)CC3)c2)cc1 | 98.2%
83 | Cc1c(C(=O)N2CCN(c3ccc(F)cc3)CC2)sc2nc(-c3ccccc3)cn12 | 101%
84 | Nc1nc(SCc2nnc(SCC(=O)O)n2-c2ccccc2)nc2sc3c(c12)CCCC3 | 106%
85 | Cc1ccc(C)n1NC(=O)c1cccs1 | 91.4%
86 | Cc1cc(NC(=O)CSc2nccn2-c2ccc(Cl)cc2)no1 | 103%
87 | COc1ccc(CC(=O)OCC(=O)NCc2ccc3c(c2)OCO3)cc1OC | 99.5%
